Measurements published in PubChem BioAssay (Tox21).
Results filed as inconclusive are left out. Active and inactive are the calls of the source. Unless noted, calls come from the whole dose curve; as a rule, active = well fitted curve in the direction sought with a large enough effect in the repeat runs; inconclusive = weak or mixed curves; inactive = no such curve, though single readings can be large; an effect the other way counts as inactive or inconclusive.

Experiments:
[1] = qHTS assay to identify small molecule agonists of the peroxisome proliferator-activated receptor delta (PPARd) signaling pathway - cell viability counter screen (AID 743211); note: nearly all actives have a fitted effect of over 55% in size
Method in brief: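 PPARd-bla HEK293H cells (UAS-beta-lactamase reporter) were treated with compounds for 17 h at 37 C. Viability was then read in the same wells by CellTiter-Glo luminescence after 30 min at room temperature.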

[2] = molecular target: Peroxisome proliferator-activated receptor delta (Homo sapiens) (UniProt Q03181); test: qHTS assay to identify small molecule agonists of the peroxisome proliferator-activated receptor delta (PPARd) signaling pathway (AID 743212; calls by dose curve)
Method in brief: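 HEK293H UAS-bla reporter cells, human PPARd system; compounds delivered in DMSO after 5 h plating, then at 37 C. Beta-lactamase FRET read, 2 h RT substrate step.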

[3] = qHTS assay to identify small molecule antagonists of the peroxisome proliferator-activated receptor delta (PPARd) signaling pathway - cell viability counter screen (AID 743213); note: nearly all actives have a fitted effect of over 50% in size
Method in brief: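 Luminescence from CellTiter-Glo, added after the bla read and incubated 30 min at room temperature, gives viability of HEK293H PPARd-bla cells exposed to compounds for 17 h at 37 C with 300 nM L165041.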

[4] = molecular target: Peroxisome proliferator-activated receptor delta (Homo sapiens) (UniProt Q03181); test: qHTS assay to identify small molecule antagonists of the peroxisome proliferator-activated receptor delta (PPARd) signaling pathway (AID 743215; active = well fitted inhibition curve with a large enough effect in the signal ratio in the repeat runs, not every such curve was filed as active; the % refers to the signal ratio;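 note: cells stimulated with agonist L165041 at 300 nM final during compound exposure; series mostly up to about 62 µM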)
Method in brief: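 PPARd UAS-bla HEK293H cells were pre-incubated 5 h at 37 C, then given test compounds in DMSO plus agonist L165041 (300 nM final). After 17 h at 37 C, beta-lactamase FRET substrate was added; fluorescence read after 2 h at room temperature.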

[5] = qHTS assay to identify small molecule agonists of the farnesoid-X-receptor (FXR) signaling pathway - cell viability counter screen (AID 743218); note: nearly all actives have a fitted effect of over 45% in size
Method in brief: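 FXR-UAS-bla HEK 293T cells, plated 5 h at 37 C, were exposed to compounds for 16 h at 37 C. CellTiter-Glo was then added to the same wells as the bla readout; luminescence read after 30 min at room temperature.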

[6] = molecular target: Bile acid receptor (Homo sapiens) (UniProt Q96RI1); test: qHTS assay to identify small molecule agonists of the farnesoid-X-receptor (FXR) signaling pathway (AID 743220; active = well fitted activation curve with a large enough effect in the signal ratio in the repeat runs, not every such curve was filed as active; the % refers to the signal ratio)
Method in brief: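 Beta-lactamase reporter under UAS control in GeneBLAzer FXR HEK 293T cells (5000/well) measured with LiveBLAzer FRET substrate after 2 h at room temperature. Compound exposure lasted 16 h at 37C.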

[7] = qHTS assay to identify small molecule antagonists of the farnesoid-X-receptor (FXR) signaling pathway - cell viability counter screen (AID 743221; active = well fitted cell-killing curve with a large enough effect in the repeat runs, not every such curve was filed as active; note: nearly all actives have a fitted effect of over 50% in size)
Method in brief: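 FXR-UAS-bla HEK 293T cells were treated with test compounds plus chenodeoxycholic acid (50 uM final) for 16 h at 37 C. Cell viability in the same wells was then read as CellTiter-Glo luminescence after 30 min at room temperature.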

[8] = molecular target: Vitamin D3 receptor (Homo sapiens) (UniProt P11473); test: qHTS assay to identify small molecule agonists of the vitamin D receptor (VDR) signaling pathway (AID 743222; calls by dose curve)
Method in brief: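 VDR-bla cells were plated 4 h at 37C/5% CO2, then exposed to compounds in DMSO for 16 h. After LiveBLAzer B/G FRET substrate addition and 2 h at room temperature, beta-lactamase reporter fluorescence was read.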

[9] = molecular target: Vitamin D3 receptor (Homo sapiens) (UniProt P11473); test: qHTS assay to identify small molecule antagonists of the vitamin D receptor (VDR) signaling pathway (AID 743223; active = well fitted inhibition curve with a large enough effect in the signal ratio in the repeat runs, not every such curve was filed as active; the % refers to the signal ratio)
Method in brief: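 VDR-bla cells were plated, incubated 4 h at 37C, then given compound and 1alpha,25-dihydroxyvitamin D3 (3 nM final). After 16 h at 37C, LiveBLAzer B/G FRET substrate was added for 2 h at room temperature and fluorescence read.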

[10] = molecular target: Bile acid receptor (Homo sapiens) (UniProt Q96RI1); test: qHTS assay to identify small molecule antagonists of the farnesoid-X-receptor (FXR) signaling pathway (AID 743217; active = well fitted inhibition curve with a large enough effect in the signal ratio in the repeat runs, not every such curve was filed as active; the % refers to the signal ratio)
Method in brief: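 FXR-UAS-bla HEK 293T cells pre-incubated 5 h at 37 °C, then exposed to compounds with chenodeoxycholic acid (50 uM final) for 16 h at 37 °C. Beta-lactamase reporter read by LiveBLAzer B/G FRET substrate fluorescence after 2 h at room temperature.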

Measured: Potency

Bile acid receptor (Homo sapiens), sequence (Q96RI1 whole entry, looked up): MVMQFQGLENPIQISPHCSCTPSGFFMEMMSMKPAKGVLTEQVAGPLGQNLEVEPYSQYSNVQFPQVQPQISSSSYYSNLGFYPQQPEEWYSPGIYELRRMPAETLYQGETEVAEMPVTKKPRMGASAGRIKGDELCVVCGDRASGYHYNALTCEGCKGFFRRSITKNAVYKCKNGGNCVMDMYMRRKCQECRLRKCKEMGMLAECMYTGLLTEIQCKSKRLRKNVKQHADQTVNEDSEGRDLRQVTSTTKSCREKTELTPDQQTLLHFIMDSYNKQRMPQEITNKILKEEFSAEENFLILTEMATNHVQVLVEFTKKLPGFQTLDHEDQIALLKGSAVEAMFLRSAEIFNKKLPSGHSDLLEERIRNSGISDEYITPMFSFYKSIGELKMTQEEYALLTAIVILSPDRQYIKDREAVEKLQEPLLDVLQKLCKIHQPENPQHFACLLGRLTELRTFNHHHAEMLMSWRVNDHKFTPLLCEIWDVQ
Vitamin D3 receptor (Homo sapiens), sequence (P11473 whole entry, looked up): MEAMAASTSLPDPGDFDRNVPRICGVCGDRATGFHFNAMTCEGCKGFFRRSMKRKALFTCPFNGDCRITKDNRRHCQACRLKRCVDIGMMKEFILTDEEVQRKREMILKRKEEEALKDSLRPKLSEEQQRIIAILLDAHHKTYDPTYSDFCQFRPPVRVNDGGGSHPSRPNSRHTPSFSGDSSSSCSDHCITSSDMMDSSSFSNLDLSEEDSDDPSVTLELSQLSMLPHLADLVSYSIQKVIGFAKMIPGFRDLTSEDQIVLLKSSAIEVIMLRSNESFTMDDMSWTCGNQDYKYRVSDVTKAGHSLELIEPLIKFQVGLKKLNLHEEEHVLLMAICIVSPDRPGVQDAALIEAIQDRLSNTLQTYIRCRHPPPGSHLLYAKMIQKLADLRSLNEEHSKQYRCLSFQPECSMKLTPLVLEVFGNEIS
Peroxisome proliferator-activated receptor delta (Homo sapiens), sequence (Q03181 whole entry, looked up): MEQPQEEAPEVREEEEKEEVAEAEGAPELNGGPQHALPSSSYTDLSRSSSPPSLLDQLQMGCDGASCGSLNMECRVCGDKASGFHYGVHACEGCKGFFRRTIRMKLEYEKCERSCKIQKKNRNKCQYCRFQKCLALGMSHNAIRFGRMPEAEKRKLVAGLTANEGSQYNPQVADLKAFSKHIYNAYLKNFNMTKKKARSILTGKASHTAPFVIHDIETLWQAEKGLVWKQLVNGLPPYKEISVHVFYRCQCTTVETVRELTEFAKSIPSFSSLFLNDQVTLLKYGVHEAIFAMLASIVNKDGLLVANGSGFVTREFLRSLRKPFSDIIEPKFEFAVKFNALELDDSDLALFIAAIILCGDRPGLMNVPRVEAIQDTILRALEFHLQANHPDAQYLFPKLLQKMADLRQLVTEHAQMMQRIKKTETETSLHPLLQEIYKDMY

Cc1ccc(Nc2ccc(O)c3c2C(=O)c2ccccc2C3=O)cc1
not listed: [10]
inactive: all other assays above

OCCN1C[C@H](O)[C@@H](O)[C@H](O)[C@H]1CO
not listed: [8] | [9] | [10]
inactive: all other assays above

CCN1CCCC(OC(=O)C(c2ccccc2)c2ccccc2)C1 (centres undefined)
not listed: [8] | [9] | [10]
inactive: all other assays above

COc1ccc(COC=O)cc1
not listed: [8] | [9]
inactive: all other assays above

C1=C\CC/C=C\CC/C=C\CC/1
not listed: [9] | [10]
inactive: all other assays above

c1ccc(SCCSc2ccccc2)cc1
inactive: all assays above

CNC(=O)c1c(I)c(NC(=O)CCCCC(=O)Nc2c(I)c(C(=O)O)c(I)c(C(=O)NC)c2I)c(I)c(C(=O)O)c1I
not listed: [5]
inactive: all other assays above

O=C(O)c1cccc(C(=O)O)n1
not listed: [5] | [7] | [9]
inactive: all other assays above

CCCC(=O)O[C@]1(C(=O)CCl)[C@@H](C)C[C@H]2[C@@H]3CCC4=CC(=O)C=C[C@]4(C)[C@@]3(F)C(=O)C[C@@]21C
not listed: [9]
inactive: all other assays above

O=C(O)CCNC(=O)c1ccc(N=Nc2ccc(O)c(C(=O)O)c2)cc1
not listed: [8] | [9]
inactive: all other assays above

CCCCNc1ccccc1
inactive: all assays above

COc1cc(CCC(C)=O)ccc1O
not listed: [10]
inactive: all other assays above

C=C(C)[C@@H]1CCC2=CC(=O)C[C@@H](C)[C@]2(C)C1
not listed: [6] | [9] | [10]
inactive: all other assays above

CC(=O)CCc1ccc(O)cc1
not listed: [6] | [9] | [10]
inactive: all other assays above

Cc1ccc(N)cc1[N+](=O)[O-]
not listed: [6] | [10]
inactive: all other assays above

COc1ccc2cc(C=O)ccc2c1
not listed: [6] | [10]
inactive: all other assays above

Cc1ncc(CSSCc2cnc(C)c(O)c2CO)c(CO)c1O
not listed: [10]
inactive: all other assays above

OCCCCCCO
not listed: [8] | [10]
inactive: all other assays above

COc1cccc(Br)c1
not listed: [6] | [9] | [10]
inactive: all other assays above

CN1[C@@H]2CC[C@H]1CC(NC(=O)n1c(=O)[nH]c3ccccc31)C2 (some centres undefined)
not listed: [10]
inactive: all other assays above

CCCCCCCCCCCCCCC
not listed: [6] | [9] | [10]
inactive: all other assays above

OCC(O)[C@@H](O)[C@H](O)[C@H](O)CO[C@H]1O[C@H](CO)[C@@H](O)[C@H](O)[C@H]1O (some centres undefined)
inactive: [1] | [2] | [3] | [4] | [5] | [7]

COc1cc(O)cc(O)c1
not listed: [10]
inactive: all other assays above

CCn1cc(C(=O)O)c(=O)c2cc(F)c(N3CCN(C)CC3)cc21
inactive: [1] | [2] | [3] | [4] | [5] | [7]

N#CC1(O)CCCCC1
not listed: [10]
inactive: all other assays above

CC(C)(C)N(CCO)CCO
not listed: [10]
inactive: all other assays above

C=CCOCC(O)CS(=O)(=O)O (centres undefined)
not listed: [6] | [9] | [10]
inactive: all other assays above

O=C1CC2(CCCC2)CC(=O)N1
not listed: [10]
inactive: all other assays above

OCc1ccccn1
inactive: [1] | [2] | [3] | [4] | [5] | [7]

COC(=O)CCCC(=O)O
not listed: [6] | [9] | [10]
inactive: all other assays above
